Sfp inh – Sfp phosphopantetheinyl transferase inhibition | Biochemical Sfp PPTase activity, qHTS | 310,000 compounds, 3.5% hits | Potency, µM, for inactives: largest response in the series, negative = inhibition, usual class: inhibitors;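 also: the enzyme is Sfp with the accession as filed and its product quenches rhodamine fluorescence; 0% = enzyme reaction without inhibitor and -100% = no enzyme wells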
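Buffer: 50 mM Hepes-Na pH 7.6, 10 mM MgCl2, 0.01% Nonidet P-40, 0.01% BSA. Enzyme 15 nM, pre-exposed to compound 15 min; substrates then added and fluorescence change tracked over 30 min.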
G9a inh – inhibitors of human histone lysine methyltransferase G9a; G9a H3K9 monomethylation, AlphaScreen, 2 h; Potency, µM (highest dose often 102 µM), inactives show at the highest dose activity, negative = inhibition, most hits filed as inhibitors; 350,000 compounds, 8.8% hits; also: % is scaled to controls: 0 for no effect and ±100 for the full control effect; nearly all actives have a fitted effect of over 75% in size
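Signal arises when biotinylated H3K9 peptide, once monomethylated, bridges streptavidin donor and antibody-captured acceptor beads. Enzyme at 20 nM was preincubated 15 min with test compounds; peptide 500 nM and SAM 20 uM then reacted for 2 h.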
HP1b binding inh – blocks HP1-beta chromodomain binding to methylated histone tails | 390,000 compounds, 0.56% hits | Potency, µM (doses to about 114 µM), without a hit: top-dose activity change, negative = inhibition, hits mostly inhibitors | AlphaScreen HP1-beta / biotin-H3K9me3 peptide binding | AID 540317; also: nearly all actives have a fitted effect of over 70% in size
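AlphaScreen: HP1-beta (50 nM) preformed 30 min with biotin-H3(1-18)K9me3 peptide (50 nM) in PBS pH 7.4, 0.01% Tween-20. Compound added for 30 min at RT, then streptavidin donor/nickel chelate acceptor beads (10 ug/mL) for 30 min.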
TDP1 block – inhibitors of human tyrosyl-DNA phosphodiesterase TDP1 | Q9NUW8 | recombinant TDP1, AlphaScreen DNA substrate cleavage | Potency, µM (highest dose often 130 µM), inactives show top-dose activity change, negative = inhibition, usual class: inhibitors | 350,000 compounds, 0.28% hits; also: % is scaled to controls: 0 for no effect and ±100 for the full control effect; nearly all actives have a fitted effect of over 40% in size
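Compounds were preincubated with Tdp1 (1 nM final) for 15 min at room temperature before substrate (15 nM final) started a 5 min reaction; beads (10 ug/ml final) were then added for 10 min before AlphaScreen detection.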
JMJD2A Tudor – blocks the human JMJD2A Tudor domain. AlphaScreen JMJD2A-Tudor / H3K4me3 peptide binding. Potency, µM (doses to about 114 µM), for the others: top-dose activity change, negative = inhibition, most hits filed as inhibitors. 390,000 compounds, 4.4% hits. AID 504339; also: % is scaled to controls: 0 for no effect and ±100 for the full control effect; nearly all actives have a fitted effect of over 50% in size
BAZ2B inh – inhibitors of human BAZ2B bromodomain; AlphaScreen BAZ2B-H3K14Ac peptide displacement; Potency, µM (titrated, usually from 114 µM), for the others: at the top dose activity change, negative = inhibition, most hits filed as inhibitors; 360,000 compounds, 4.4% hits; AID 504333; also: % is scaled to controls: 0 for no effect and ±100 for the full control effect; nearly all actives have a fitted effect of over 60% in size
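BAZ2B 50 nM plus b-H3(5-23)K14Ac 50 nM, PBS pH 7.4/0.01% Tween-20, 30 min RT; compound added (max 110 uM), 30 min RT; streptavidin donor/Ni-chelate acceptor beads 10 ug/mL final, 20 min dark; AlphaScreen read.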
* hit, by the source's call; ? = inconclusive; / = no result given; [ ] = dose if it differs, or a comment. Most compounds without a hit are left out; they make up all but 12% or so of the library. Calls follow the shape of the dose curve; as a rule, active = well fitted curve in the direction sought with a large enough effect; inconclusive = small, poorly fitted or top-dose-only effect, or another doubt; inactive = no such curve, though single readings can be large; an effect the other way counts as inactive or inconclusive. Potency is read from the fitted curve at half-maximal effect.

SMILES	Sfp inh	G9a inh	HP1b binding inh	TDP1 block	JMJD2A Tudor	BAZ2B inh
Cc1cccc(Nc2nc(N)nc(CN3CCN(Cc4ccc5c(c4)OCO5)CC3)n2)c1	3.3%	3.1%[59 µM]	-7.3%	4.0%	50.1µM*	?
Cc1ccc(C(=O)NCC(=O)OC(C)C(=O)NC2CCCCC2C)cc1C (centres undefined)	/	6.7%[12.7 µM]	19.1%	/	0.3%	8.0%
COc1cccc(CSc2nc3ccccc3c3nc(CCn4c(C)nc5ccccc54)nn23)c1	/	-28.3%[59 µM]	29.4%	6.4%	-17.7%	0.6%
CCOc1ccc(/C=N/NC(=O)C(C)N(c2ccc(OC)cc2)S(C)(=O)=O)cc1 (centres undefined)	0.5%	11.7%[59 µM]	12.7%	5.1%	-16.3%	-0.1%
O=C(Nc1ccc([N+](=O)[O-])cc1)Nc1ccc2[nH]c(=O)[nH]c2c1	-4.1%	/	-7.4%	-2.5%	?	?
COc1cccc(-c2cc(C(F)(F)F)n3nc(N)nc3n2)c1	12.4%	-0.9%[12.7 µM]	41.4%	4.5%	10.3%	1.6%
C/C=C\C=C\C(=O)Nc1cccc(C2=NOC3(C2)C[C@@H](C(N)=O)N(C(=O)C(c2ccccc2)c2ccccc2)C3)c1 (some centres undefined)	17.8µM*	?	14.7%	2.4%	-35.9%	?
CC1CCC(=NNS(=O)(=O)c2ccc([N+](=O)[O-])cc2)CC1 (centres undefined)	/	/	-0.3%	/	-14.7%	/
CC(C)(C)c1ccc(OCCSc2nc(-c3cccs3)nc3cc(=O)[nH]n23)cc1	/	5.3%[59 µM]	33.3%	5.3%	-9.4%	-11.8%
COCC(C)n1c(COc2ccccc2F)nnc1SCC(=O)Nc1oc(C)c2c(C)n[nH]c(=O)c12 (centres undefined)	/	10µM*	42.9%	-8.2%[0.505 µM]	-11.7%	-18.2%
O=c1c(-c2ccc(Cl)cc2)nc2cnc(N3CCOCC3)nc2n1CCc1ccccc1	14.3%	-0.7%[0.501 µM]	/	/	/	/
COc1cc(C2Nc3cccc4cccc(c34)N2)cc(OC)c1O	50.1µM*	7.94µM*	?	3.3%	?	?
Cc1cc2c(s1)c1cnn(Cc3ccc(-n4cncn4)cc3)c(=O)c1n2C	/	/	/	/	-23.3%	/
CC(=O)Nc1nc(=S)n(-c2ccccc2)[nH]1	15.8µM*	3.98µM*	?	6.9%	17.8µM*	?
CCC(=O)c1ccc(OCC(=O)Nc2nc(-c3cccnc3)cs2)cc1	/	39.8µM*	6.5%	/	?	-10.2%
Cn1cccc1CC(=O)NNC(=S)Nc1ccc(F)cc1	8.4%	?	12.2%	9.5%	?	-11.8%
Cn1cc(CN2CCc3c([nH]c4ccccc34)C2C(C)(C)C)cn1 (centres undefined)	-1.2%	/	6.6%	/	-26.8%	-3.9%
COc1ccc(N=C(C)C2=C(O)COC2=O)cc1	7.0%	6.31µM*	35.2%	0.0%	-14.3%	-18.9%
O=c1[nH]c(CN2CCN(S(=O)(=O)c3ccc4ccccc4c3)CC2)nc2ccccc12	-5.9%	21.0%	23.8%	4.7%	?	-5.3%
O=C(CSc1c(Cl)cccc1Cl)NC1CCCc2ccccc21 (centres undefined)	-14.2%	?	19.5%	3.2%	-23.5%	?
CC(C)(C)OC(=O)N1CCC(NC(=O)c2[nH]cnc2C(=O)Nc2ccon2)CC1	/	10.6%[0.501 µM]	62.8%	0.7%	-23.2%	56.2µM*
CC[C@H](C)[C@@H]1NC(=O)c2cc([N+](=O)[O-])cc(I)c2NCC[C@@H](C(N)=O)NC(=O)[C@H](CCCN=C(N)N)NC1=O	5.2%	14.1µM*	33.6%	1.3%	-28.4%	?
CC(=O)C1=C(O)C(=O)N(CCc2c[nH]c3ccccc23)C1c1ccc(O)cc1 (centres undefined)	15.4%	-23.0%[59 µM]	8.0%	1.0%	89.1µM*	-30.9%
O=C(CSc1nnc(Cc2ccccc2)o1)Nc1cccc(F)c1	26.0%	44.8%	24.2%	1.1%	3.5%	-10.4%
Cc1ccn2c(c1)nc(=S)n2C(=O)c1ccco1	?	10µM*	/	-3.8%	/	-1.5%
SMILES	Sfp inh	G9a inh	HP1b binding inh	TDP1 block	JMJD2A Tudor	BAZ2B inh
COC(=O)c1ccccc1NC(=O)CSc1nc(N)cc(N)n1	5.0%	-12.1%	28.1%	7.4%	-10.6%	-6.5%
CC(=O)Nc1ccc(NC(=O)CCc2ccc(C)o2)cc1	7.0%	19.0%	21.4%	4.0%	-6.8%	-19.5%
CC(=O)Nc1nnc(Cc2c[nH]c3ccccc23)s1	-0.8%	-45.4%	26.8%	-2.7%	-13.1%	15.7%
COC(=O)c1scc(C)c1NC(=O)/C=C/C(=O)O	12.6µM*	1.78µM*	38.3%	6.8%	11.5%	-4.4%
CC(C(=O)Nc1sc2c(c1C#N)CCCCC2)N1C(=O)c2ccccc2C1=O (centres undefined)	?	3.16µM*	1.4%	2.7%	-32.8%	?
CN1CCc2nc3sc(C(=O)NCc4ccccc4)c(N)c3cc2C1	-27.0%	11.2µM*	23.8%	4.3%	-12.7%	?
COc1ccc2[nH]c3c(=O)n(CCCCC(=O)NCCN4CCCC4)c(=S)[nH]c3c2c1	79.4µM*	?	?	-1.0%	5.62µM*	-31.1%
CCOc1ccc(OCC)c(NC(=O)CSc2nnc(C3CC3)n2CC)c1	16.6%	21.9%	14.2%	/	-16.4%	-7.9%
Cc1ccc(/C=C/c2ccc(N(C)C)cc2)[n+](C)c1	?	-47.8%[2.33 µM]	6.0%	/	25.1µM*	?
Cc1cc(C)c(C)c(S(=O)(=O)N2CCC(C(=O)N3CCCCCCC3)CC2)c1C	-2.7%	21.9%	26.0%	1.9%[56.1 µM]	-18.2%	-18.8%
C/C(=N\Nc1nncc2ccccc12)c1ccc(C(C)(C)C)cc1	2.3%	-9.5%[2.33 µM]	-0.2%	/	-7.3%	56.2µM*
CN(C(=O)CSc1ncnc2sccc12)c1c(N)n(Cc2ccccc2)c(=O)[nH]c1=O	15.7%	2.1%	13.0%	0.0%	-5.5%	-0.5%
CCn1ncc(C2=NOC(C(=O)NCc3ccc(OC)cc3)C2)c1C (centres undefined)	0.4%	-6.4%[2.33 µM]	25.1%	5.9%	-7.2%	11.6%
O=C1N=c2ccccc2=C1c1sc(Nc2cccc(O)c2)nc1O	-24.7%	?	-15.5%	/	?	56.2µM*
COc1ccc(/C(O)=C2/C(=O)C(=O)N(c3ccccn3)C2c2cccc(Cl)c2)cc1 (centres undefined)	27.1%	79.4µM*	12.5%	/	-30.8%	-19.5%
C#CCOCCOCCOCCNc1nc(N2CCN(C(=O)[C@H](CCCCN)n3cc([C@@H](N)CO)nn3)CC2)nc(N2CCN(C(=O)[C@H](Cc3cc4ccccc4[nH]3)n3cc([C@@H](N)CO)nn3)CC2)n1	7.3%	?	/	7.1%	/	22.4µM*
CC(=O)c1cccc2c(O)c(C3=Nc4ccccc4C3=O)[nH]c12	39.8µM*	?	-93.9%	9.8%	44.7µM*	25.1µM*
